Values joined by “and” are separate entries in the source; they are usually repeats but may differ in a detail not shown here. Equal entries are not always repeated. Results filed as inconclusive are left out. Active and inactive are the calls of the source. Unless noted, calls come from the whole dose curve; as a rule, active = well fitted curve in the direction sought with a large enough effect; inconclusive = small, poorly fitted or top-dose-only effect, or another doubt; inactive = no such curve, though single readings can be large; an effect the other way counts as inactive or inconclusive.
Columns and labels:
[1] = P-glycoprotein substrates identified in KB-8-5-11 adenocarcinoma cell line, qHTS therapeutic library screen (AID 1346987); note: nearly all actives have a fitted effect of over 65% in size; note: potency is the fitted concentration of half-maximal effect; for activity change, negative = cytotoxicity: series mostly up to about 44 µM; % is set by controls: 0 for no effect and ±100 for the full control effect
In short: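 P-gp-mediated resistance screen: KB-8-5-11 cells treated 72 h with compounds in dose-response. CellTiter-Glo viability.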

[2] = NS1 protein of Zika virus - qHTS assay to identify small molecule inhibitors in human HEK 293 cells (AID 1347053);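 note: series mostly up to about 46 µM; plate controls were infected untreated cells for no effect and uninfected cells for full effect; nearly all actives have a fitted effect of over 55% in size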
In short: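 HEK 293 cells pretreated with compound for 1 h, then infected with ZIKV MR766 (MOI 0.5) for 24 h at 37 C. NS1 detected by TR-FRET with two anti-NS1 antibodies; normalized to uninfected (0%) and infected (100%) wells.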

[3] = qHTS for Inhibitors of the Functional Ribonucleoprotein Complex (vRNP) of Lassa (LASV) Arenavirus: LASV Primary Screen - GLuc reporter signal (AID 1347082; calls by dose curve; tested in HEK293 reporter line; note: series mostly up to about 57 µM; % is set by controls: 0 for no effect and ±100 for the full control effect; nearly all actives have a fitted effect of over 60% in size)
[4] = qHTS for Inhibitors of the Functional Ribonucleoprotein Complex (vRNP) of Lassa (LASV) Arenavirus: Viability assay - alamar blue signal for LASV Primary Screen (AID 1347083; calls by dose curve; tested in HEK293 reporter line; note: series mostly up to about 57 µM; % is set by controls: 0 for no effect and ±100 for the full control effect; nearly all actives have a fitted effect of over 80% in size)
[5] = qHTS for Inhibitors of the Functional Ribonucleoprotein Complex (vRNP) of Lymphocytic Choriomeningitis Arenaviruses (LCMV): Viability assay - alamar blue signal for LCMV Primary Screen (AID 1347085; calls by dose curve; tested in HEK293 reporter line; note: series mostly up to about 57 µM; % is set by controls: 0 for no effect and ±100 for the full control effect; nearly all actives have a fitted effect of over 80% in size)
[6] = target: Nucleoprotein (Lymphocytic choriomeningitis virus (strain Armstrong)) (UniProt P09992); experiment: qHTS for Inhibitors of the Functional Ribonucleoprotein Complex (vRNP) of Lymphocytic Choriomeningitis Arenaviruses (LCMV): LCMV Primary Screen - GLuc reporter signal (AID 1347086; calls by dose curve; note: series mostly up to about 57 µM; % is set by controls: 0 for no effect and ±100 for the full control effect; nearly all actives have a fitted effect of over 70% in size)
Chain of Nucleoprotein (Lymphocytic choriomeningitis virus (strain Armstrong)) (P09992 whole entry, looked up): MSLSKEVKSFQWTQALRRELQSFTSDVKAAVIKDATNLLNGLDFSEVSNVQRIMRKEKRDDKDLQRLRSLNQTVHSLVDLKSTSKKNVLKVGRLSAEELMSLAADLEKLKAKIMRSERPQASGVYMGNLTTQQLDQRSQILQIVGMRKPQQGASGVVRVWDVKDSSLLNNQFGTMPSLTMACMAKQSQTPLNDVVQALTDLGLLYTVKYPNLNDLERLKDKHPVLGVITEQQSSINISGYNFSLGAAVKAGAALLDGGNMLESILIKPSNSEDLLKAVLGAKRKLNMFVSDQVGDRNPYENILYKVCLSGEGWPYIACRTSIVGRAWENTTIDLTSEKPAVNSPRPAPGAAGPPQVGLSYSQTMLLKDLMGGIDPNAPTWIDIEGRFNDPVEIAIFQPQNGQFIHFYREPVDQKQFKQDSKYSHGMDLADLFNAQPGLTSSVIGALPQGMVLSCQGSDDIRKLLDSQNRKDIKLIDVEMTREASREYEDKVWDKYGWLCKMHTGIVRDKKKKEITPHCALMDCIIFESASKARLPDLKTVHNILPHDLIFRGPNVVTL

[7] = qHTS of pediatric cancer cell lines to identify multiple opportunities for drug repurposing: Primary screen for TC32 cells (AID 1347089); note: % is set by controls: 0 for no effect and ±100 for the full control effect; nearly all actives have a fitted effect of over 60% in size
In short: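 Measured quantity: luminescence from CellTiter-Glo, reflecting metabolically active TC32 cells following 48 h of compound. Curves came straight from multi-point titrations, with 8 or 11 points in primary and 11 in confirmatory screening.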

[8] = qHTS of pediatric cancer cell lines to identify multiple opportunities for drug repurposing: Primary screen for DAOY cells (AID 1347090); note: nearly all actives have a fitted effect of over 55% in size; note: potency is the fitted concentration of half-maximal effect
In short: (§1)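 Cell viability, CellTiter-Glo luminescence; 500-1,000 cells/well, 8- or 11-point titration, 48 h compound exposure at 37 degrees C, 5% CO2. Controls: DMSO neutral, bortezomib 2.3 µM final as positive.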

[9] = qHTS of pediatric cancer cell lines to identify multiple opportunities for drug repurposing: Primary screen for SJ-GBM2 cells (AID 1347091); note: potency is the fitted concentration of half-maximal effect
In short: as §1

[10] = qHTS of pediatric cancer cell lines to identify multiple opportunities for drug repurposing: Primary screen for A673 cells (AID 1347092); note: % is set by controls: 0 for no effect and ±100 for the full control effect; nearly all actives have a fitted effect of over 45% in size
In short: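 Cells are plated, rested 5 h, dosed by pintool, incubated 48 h, then lysed with CellTiter-Glo and read by luminescence. DMSO is the neutral control; bortezomib at 2.3 uM final is the positive control.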

[11] = qHTS of pediatric cancer cell lines to identify multiple opportunities for drug repurposing: Primary screen for SK-N-MC cells (AID 1347093); note: potency is the fitted concentration of half-maximal effect
In short: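 Metabolically active cells were quantified by ATP-dependent luminescence (CellTiter-Glo, 15 min at room temperature) following 48 h treatment. Cells had been plated at 500-1,000 per well and settled for 5 h beforehand.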

[12] = qHTS of pediatric cancer cell lines to identify multiple opportunities for drug repurposing: Primary screen for BT-37 cells (AID 1347094);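 note: series mostly up to about 57 µM; plate controls were DMSO for no effect and bortezomib for full effect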
In short: (§2)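 Luminescence from CellTiter-Glo served as readout of metabolically active cells after 48 h compound exposure. Titrations: MIPE 11-point, from 0.78 nM; NPC 8-point, from 0.59 nM (final). Concentration-response curves came straight from the primary screen.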

[13] = qHTS of pediatric cancer cell lines to identify multiple opportunities for drug repurposing: Primary screen for NB-EBc1 cells (AID 1347095); note: potency is the fitted concentration of half-maximal effect
In short: as §2

[14] = qHTS of pediatric cancer cell lines to identify multiple opportunities for drug repurposing: Primary screen for U-2 OS cells (AID 1347096);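 note: plate controls were DMSO wells for no effect and bortezomib positive control wells for full effect; nearly all actives have a fitted effect of over 50% in size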
In short: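 Cells (500-1,000/well) rested 5 h, then received compounds for 48 h; metabolically active cells were measured by CellTiter-Glo luminescence. Final concentrations spanned up to 46 µM (MIPE, 11-point) or 0.59 nM-46 µM (NPC, 8-point) in primary screens, 11-point in follow-ups.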

[15] = target: Atrial natriuretic peptide receptor 1 (Homo sapiens) (UniProt P16066); experiment: Natriuretic polypeptide receptor (hNpr1) antagonism - Pilot screen (AID 1347049; calls by dose curve;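 note: agonist-evoked cGMP luminescence read 20 min after hNppA addition; series mostly up to about 58 µM; % is set by controls: 0 for no effect and ±100 for the full control effect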)
Chain of Atrial natriuretic peptide receptor 1 (Homo sapiens) (P16066 whole entry, looked up): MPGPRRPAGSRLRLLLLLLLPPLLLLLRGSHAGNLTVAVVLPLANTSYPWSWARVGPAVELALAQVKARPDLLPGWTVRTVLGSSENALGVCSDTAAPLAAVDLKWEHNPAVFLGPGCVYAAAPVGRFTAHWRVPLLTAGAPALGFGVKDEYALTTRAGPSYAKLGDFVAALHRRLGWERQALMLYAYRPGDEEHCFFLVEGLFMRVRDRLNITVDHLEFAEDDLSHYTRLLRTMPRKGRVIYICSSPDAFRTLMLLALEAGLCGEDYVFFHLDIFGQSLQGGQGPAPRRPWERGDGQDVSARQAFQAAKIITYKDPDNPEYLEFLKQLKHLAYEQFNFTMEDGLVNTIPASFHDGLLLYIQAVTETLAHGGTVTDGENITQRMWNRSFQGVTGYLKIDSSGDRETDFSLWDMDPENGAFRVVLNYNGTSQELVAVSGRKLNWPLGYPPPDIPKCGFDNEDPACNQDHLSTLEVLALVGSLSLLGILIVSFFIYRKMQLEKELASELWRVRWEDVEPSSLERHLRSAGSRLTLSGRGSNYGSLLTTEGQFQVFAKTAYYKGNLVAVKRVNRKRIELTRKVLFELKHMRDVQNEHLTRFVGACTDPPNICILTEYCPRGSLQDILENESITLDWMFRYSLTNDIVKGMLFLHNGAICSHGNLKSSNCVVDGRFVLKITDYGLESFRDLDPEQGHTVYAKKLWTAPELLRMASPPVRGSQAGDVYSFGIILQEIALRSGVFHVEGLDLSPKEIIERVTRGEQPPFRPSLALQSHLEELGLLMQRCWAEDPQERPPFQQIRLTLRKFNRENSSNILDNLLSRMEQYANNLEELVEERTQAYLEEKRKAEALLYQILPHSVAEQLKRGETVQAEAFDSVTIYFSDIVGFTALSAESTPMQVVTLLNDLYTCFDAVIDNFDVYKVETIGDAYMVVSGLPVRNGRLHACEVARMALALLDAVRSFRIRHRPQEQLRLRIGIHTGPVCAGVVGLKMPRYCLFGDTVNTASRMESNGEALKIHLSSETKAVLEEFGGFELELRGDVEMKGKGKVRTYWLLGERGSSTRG
In short: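 Readout is cGMP-driven firefly luciferase luminescence in HEK293 cells carrying hNpr1 and a PDE5-domain GloSensor, read before and 20 min after 0.1 nM hNppA stimulation. Cells had 2% substrate reagent for 2 h and test compound for 30 min.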

[16] = target: Atrial natriuretic peptide receptor 2 (Homo sapiens) (UniProt P20594); experiment: Natriuretic polypeptide receptor (hNpr2) antagonism - Pilot subtype selectivity assay (AID 1347050; calls by dose curve; note: % is set by controls: 0 for no effect and ±100 for the full control effect)
Chain of Atrial natriuretic peptide receptor 2 (Homo sapiens) (P20594 whole entry, looked up): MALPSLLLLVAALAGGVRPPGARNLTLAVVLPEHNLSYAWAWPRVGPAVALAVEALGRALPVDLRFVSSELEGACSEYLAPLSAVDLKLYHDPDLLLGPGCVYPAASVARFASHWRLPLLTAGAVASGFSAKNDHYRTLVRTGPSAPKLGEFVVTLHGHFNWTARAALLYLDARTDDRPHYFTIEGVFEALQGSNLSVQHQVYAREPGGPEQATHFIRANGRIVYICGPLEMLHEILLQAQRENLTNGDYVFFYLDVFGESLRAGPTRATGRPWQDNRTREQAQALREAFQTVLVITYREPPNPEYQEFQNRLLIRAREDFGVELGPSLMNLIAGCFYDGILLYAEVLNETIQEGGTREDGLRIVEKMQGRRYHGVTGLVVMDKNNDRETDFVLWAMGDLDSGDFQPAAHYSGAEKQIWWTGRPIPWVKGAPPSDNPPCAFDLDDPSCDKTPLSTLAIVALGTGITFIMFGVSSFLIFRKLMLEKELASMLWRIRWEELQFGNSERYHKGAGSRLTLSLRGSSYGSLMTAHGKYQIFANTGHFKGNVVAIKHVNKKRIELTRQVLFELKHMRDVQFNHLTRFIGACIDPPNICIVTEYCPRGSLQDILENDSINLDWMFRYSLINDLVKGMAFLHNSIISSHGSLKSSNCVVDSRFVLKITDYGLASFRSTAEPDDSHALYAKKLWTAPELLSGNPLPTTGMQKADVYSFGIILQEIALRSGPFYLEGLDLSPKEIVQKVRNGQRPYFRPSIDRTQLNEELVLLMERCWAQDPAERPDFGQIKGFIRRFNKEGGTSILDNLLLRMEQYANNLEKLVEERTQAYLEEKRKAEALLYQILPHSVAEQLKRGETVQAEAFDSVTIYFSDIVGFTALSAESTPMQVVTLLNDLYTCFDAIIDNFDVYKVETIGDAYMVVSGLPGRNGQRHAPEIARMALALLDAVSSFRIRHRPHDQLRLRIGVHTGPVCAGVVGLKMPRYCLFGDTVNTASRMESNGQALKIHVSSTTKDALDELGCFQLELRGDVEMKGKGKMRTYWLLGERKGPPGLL
In short: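 Pilot selectivity screen against hNpr2: HEK293 cGMP-sensor cells are treated with LOPAC1280 compounds, then with hNppC peptide at 1 nM final. The cGMP-driven luminescence change over 20 min at room temperature is the read-out.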

[17] = target: Parathyroid hormone/parathyroid hormone-related peptide receptor (Homo sapiens) (UniProt Q03431); experiment: qHTS for PTHR1 Agonists: Optimization Screen against the NCGC LOPAC library (AID 1347079);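 note: GloSensor cAMP luminescence in HEK-293 GP2 cells expressing human PTHR1 with IBMX; 0% is about no effect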
Chain of Parathyroid hormone/parathyroid hormone-related peptide receptor (Homo sapiens) (Q03431 whole entry, looked up): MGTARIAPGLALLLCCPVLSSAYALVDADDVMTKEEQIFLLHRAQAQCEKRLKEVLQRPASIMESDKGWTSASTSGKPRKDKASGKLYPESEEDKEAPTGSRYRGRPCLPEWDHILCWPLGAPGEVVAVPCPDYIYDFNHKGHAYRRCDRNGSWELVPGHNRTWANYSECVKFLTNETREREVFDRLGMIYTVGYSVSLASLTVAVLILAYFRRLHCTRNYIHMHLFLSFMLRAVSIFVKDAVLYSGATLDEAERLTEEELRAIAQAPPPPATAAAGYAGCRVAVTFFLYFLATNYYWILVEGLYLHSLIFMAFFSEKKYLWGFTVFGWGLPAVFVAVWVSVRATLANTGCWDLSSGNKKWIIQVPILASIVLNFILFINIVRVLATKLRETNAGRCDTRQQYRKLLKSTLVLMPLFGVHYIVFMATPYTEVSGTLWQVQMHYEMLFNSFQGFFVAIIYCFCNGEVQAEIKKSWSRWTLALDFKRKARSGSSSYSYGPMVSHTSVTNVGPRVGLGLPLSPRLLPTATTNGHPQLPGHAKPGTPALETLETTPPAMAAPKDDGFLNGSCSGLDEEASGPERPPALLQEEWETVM
In short: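 Compounds were tested across a qHTS titration. PTHR1-expressing GP2 cells report cAMP rises via GloSensor luminescence after 1 hr compound exposure at 37C with IBMX present.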

[18] = qHTS of pediatric cancer cell lines to identify multiple opportunities for drug repurposing: Primary screen for Saos-2 cells (AID 1347097); note: % is set by controls: 0 for no effect and ±100 for the full control effect; nearly all actives have a fitted effect of over 40% in size
In short: as §2

[19] = target: T1, Tyrosine-protein phosphatase non-receptor type substrate 1 (Homo sapiens) + Leukocyte surface antigen CD47 (Homo sapiens) (UniProt P78324+Q08722); experiment: CD47-SIRPalpha protein protein interaction - HTRF assay qHTS validation (AID 1347058; active = well fitted curve in the direction sought with a large enough effect in the signal ratio, not every such curve was filed as active; the % refers to the signal ratio;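 note: recombinant soluble extracellular CD47 with His tag and biotinylated SIRPalpha domains; series mostly up to about 38 µM; 0% is about no effect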)
T1 sequence (P78324 whole entry, looked up, the tested form may be a part): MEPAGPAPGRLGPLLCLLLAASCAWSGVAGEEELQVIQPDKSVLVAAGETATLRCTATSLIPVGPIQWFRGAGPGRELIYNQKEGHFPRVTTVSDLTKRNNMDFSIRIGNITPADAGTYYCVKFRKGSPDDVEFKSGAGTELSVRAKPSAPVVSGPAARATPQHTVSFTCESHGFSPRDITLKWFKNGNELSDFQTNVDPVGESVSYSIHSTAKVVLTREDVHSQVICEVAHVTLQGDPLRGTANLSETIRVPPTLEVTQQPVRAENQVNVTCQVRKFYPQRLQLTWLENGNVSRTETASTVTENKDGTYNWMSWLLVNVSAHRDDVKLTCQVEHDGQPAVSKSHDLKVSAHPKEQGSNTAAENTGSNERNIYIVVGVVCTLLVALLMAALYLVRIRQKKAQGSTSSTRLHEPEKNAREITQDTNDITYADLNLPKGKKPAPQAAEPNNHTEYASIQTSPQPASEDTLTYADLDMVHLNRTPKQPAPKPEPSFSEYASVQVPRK
T1 sequence (Q08722 whole entry, looked up, the tested form may be a part): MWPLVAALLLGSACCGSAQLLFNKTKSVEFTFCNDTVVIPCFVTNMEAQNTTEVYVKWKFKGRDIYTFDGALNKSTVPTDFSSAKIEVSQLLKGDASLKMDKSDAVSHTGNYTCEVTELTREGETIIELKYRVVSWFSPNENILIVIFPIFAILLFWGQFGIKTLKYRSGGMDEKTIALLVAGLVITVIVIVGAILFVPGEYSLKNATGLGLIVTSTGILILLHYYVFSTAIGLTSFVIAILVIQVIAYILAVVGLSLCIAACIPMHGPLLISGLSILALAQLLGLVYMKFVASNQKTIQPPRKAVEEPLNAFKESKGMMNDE
In short: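 TR-FRET read (Ch1/Ch2 ratio) of soluble extracellular CD47 and Avi-biotinylated SIRPalpha domains in PBS pH 7.4 with 0.05% IGEPAL; 7-point compound titration. Sequential 30 min room-temperature steps; non-biotinylated SIRPalpha as control inhibitor.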

[20] = target: T1, Tyrosine-protein phosphatase non-receptor type substrate 1 (Homo sapiens) + Leukocyte surface antigen CD47 (Homo sapiens); experiment: CD47-SIRPalpha protein protein interaction - Alpha assay qHTS validation (AID 1347059);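 note: bead proximity luminescence from CD47 binding SIRPalpha after compound preincubation with SIRPalpha; % is set by controls: 0 for no effect and ±100 for the full control effect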
In short: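 Binding is measured by AlphaScreen proximity: Ni-NTA acceptor beads capture His-CD47, streptavidin donor beads capture biotin-SIRPalpha. Each of three additions (SIRPalpha with compound, CD47, beads) incubates 30 min at room temperature protected from light.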

CN=C1CN(O)C(c2ccccc2)=c2cc(Cl)ccc2=N1
inactive: Potency [1]

c1ccc2c(c1)sc1ccccc12
inactive: Potency [1] | outcome [2] | Potency [3] | Potency [4] | Potency [5] | Potency [6] | Potency [7] | Potency [8] | Potency [9] | Potency [10] | Potency [11] | Potency [12] | Potency [13] | Potency [14]

O=C(O)CCCc1ccc(N(CCCl)CCCl)cc1
active: Potency [9] 13.2 µM | Potency [11] 20.9 µM | Potency [13] 11.9 µM and 1.05 µM
inactive: Potency [1] | outcome [15] | outcome [16] | outcome [2] | outcome [17] | Potency [3] | Potency [4] | Potency [5] | Potency [6] | Potency [7] | Potency [8] | Potency [10] | Potency [14] | Potency [18]

CCCCCCC(=O)CCCCCC/C=C/C[C@@H](O)[C@H](O)[C@@](N)(CO)C(=O)O
inactive: Potency [1] | outcome [2] | Potency [3] | Potency [4] | Potency [5] | Potency [6] | Potency [7] | Potency [8] | Potency [9] | Potency [10] | Potency [11] | Potency [12] | Potency [13] | Potency [14]

O=C1Nc2ccc(Cl)cc2C(c2ccccc2)=NC1O (centres undefined)
inactive: Potency [1]

CC(C)[C@H]1C(=O)N2CCC[C@H]2[C@]2(O)O[C@](NC(=O)[C@@H]3C[C@@H]4c5cccc6[nH]cc(c56)C[C@H]4N(C)C3)(C(C)C)C(=O)N12
inactive: Potency [1]

COc1ccc2c(c1)C13CCCC[C@@H]1C(C2)N(C)CC3 (some centres undefined)
inactive: Potency [1]

CN1C(=O)CC(=O)N(c2ccccc2)c2cc(Cl)ccc21
inactive: Potency [1]

O=C(Nc1ccc(Br)cc1)c1cc(Br)cc(Br)c1O
active: Potency [1] 4.61 µM | Potency [8] 21.1 µM
inactive: outcome [2] | Potency [3] | Potency [4] | Potency [5] | Potency [6] | Potency [7]

Cc1ncsc1CCCl
inactive: Potency [1] | outcome [15] | outcome [16] | outcome [2] | outcome [19] | outcome [20] | outcome [17] | Potency [3] | Potency [4] | Potency [5] | Potency [6] | Potency [7] | Potency [8] | Potency [9] | Potency [10] | Potency [11] | Potency [12] | Potency [13] | Potency [14] | Potency [18]

C=C(C)[C@H]1CN[C@H](C(=O)O)[C@H]1CC(=O)O
inactive: Potency [1] | outcome [15] | outcome [16] | outcome [2] | outcome [19] | outcome [20] | outcome [17] | Potency [3] | Potency [4] | Potency [5] | Potency [6] | Potency [7] | Potency [8] | Potency [9] | Potency [10] | Potency [11] | Potency [12] | Potency [13] | Potency [14] | Potency [18]

COP(=S)(OC)Oc1ccc(S(=O)(=O)N(C)C)cc1
inactive: Potency [1] | outcome [2] | Potency [3] | Potency [4] | Potency [5] | Potency [6] | Potency [7] | Potency [8] | Potency [9] | Potency [10] | Potency [11] | Potency [12] | Potency [13] | Potency [14] | Potency [18]

CCN[C@@H](C)Cc1cccc(C(F)(F)F)c1
inactive: Potency [1] | outcome [2] | Potency [3] | Potency [4] | Potency [5] | Potency [6] | Potency [7] | Potency [8] | Potency [9] | Potency [10] | Potency [11] | Potency [12] | Potency [13] | Potency [14] | Potency [18]

O=c1[nH]oc2c1CCNC2
inactive: Potency [1] | outcome [15] | outcome [16] | outcome [2] | outcome [19] | outcome [20] | outcome [17] | Potency [3] | Potency [4] | Potency [5] | Potency [6] | Potency [7] | Potency [8] | Potency [9] | Potency [10] | Potency [11] | Potency [12] | Potency [13] | Potency [14] | Potency [18]

NCCc1ccc(O)cc1
inactive: Potency [1] | outcome [15] | outcome [16] | outcome [2] | outcome [19] | outcome [20] | outcome [17] | Potency [3] | Potency [4] | Potency [5] | Potency [6] | Potency [7] | Potency [8] | Potency [9] | Potency [10] | Potency [11] | Potency [12] | Potency [13] | Potency [14] | Potency [18]

CCC(C)(C)c1ccc(O)cc1
inactive: Potency [1] | outcome [2] | Potency [3] | Potency [4] | Potency [5] | Potency [6] | Potency [7] | Potency [8] | Potency [9] | Potency [10] | Potency [11] | Potency [12] | Potency [13] | Potency [14] | Potency [18]

CCCCC/C=C\C/C=C\C/C=C\C/C=C\CCCC(=O)NCC(=O)O
inactive: activity change, negative = cytotoxicity [1] 0.883% [at 5.11 µM] | outcome [15] | outcome [16] | outcome [2] | outcome [17] | Potency [3] | Potency [4] | Potency [5] | Potency [6] | Potency [7] | Potency [8] | Potency [9] | Potency [10] | Potency [12] | Potency [14]

CC(C)(C)NCC(O)c1ccccc1Cl (centres undefined)
inactive: Potency [1] | outcome [15] | outcome [16] | outcome [2] | outcome [19] | outcome [20] | outcome [17] | Potency [3] | Potency [4] | Potency [5] | Potency [6] | Potency [7] | Potency [8] | Potency [9] | Potency [10] | Potency [11] | Potency [12] | Potency [13] | Potency [14] | Potency [18]

CC(NC(C)(C)C)C(=O)c1cccc(Cl)c1 (centres undefined)
inactive: Potency [1] | outcome [15] | outcome [16] | outcome [2] | outcome [19] | outcome [20] | outcome [17] | Potency [3] | Potency [4] | Potency [5] | Potency [6] | Potency [7] | Potency [8] | Potency [9] | Potency [10] | Potency [12] | Potency [13] | Potency [14] | Potency [18]
active: Potency [11] 1.1 nM and 29.6 µM

CCCC(C)(COC(N)=O)COC(N)=O
inactive: Potency [1]

CC(C)N(CCC(C(N)=O)(c1ccccc1)c1ccccn1)C(C)C (centres undefined)
inactive: Potency [1] | outcome [15] | outcome [16] | outcome [2] | outcome [19] | outcome [20] | outcome [17] | Potency [3] | Potency [4] | Potency [5] | Potency [6] | Potency [7] | Potency [8] | Potency [9] | Potency [10] | Potency [11] | Potency [12] | Potency [13] | Potency [14] | Potency [18]

From PubChem BioAssay (NCATS)
